Source: PubChem (several laboratories)
This is a sample that favours compounds with a hit; in the whole collection about 1.6% have one here.
Platelet DG rel – platelet dense granule release activity. human platelet-rich plasma, SFLLRN dense granule ATP release, luminescence. inhibition, %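 (compounds screened at 7.5 µM in platelet-rich plasma)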. 300,000 compounds, 0.22% hits. AID 1663;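 active means mean replicate score, as percent of positive control, at or above 50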
STAT1 blocker – reduces IFN-gamma driven STAT1 reporter signal; AID 920; inhibition, % at 5.5 µM; 200,000 compounds, 0.35% hits; NIH 3T3 STAT1-luciferase reporter, luminescence;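 active means inhibition above a set limit, the mean inhibition across all tested compounds plus 3 SD, cut at about 34% in these data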
PPC-1+TRAIL kill – compounds killing PPC-1 cancer cells with TRAIL present (potentiator screen, no TRAIL-free arm); PPC-1 cells + TRAIL, ATPLite viability luminescence; cell killing (% activity), % at 4 µM or 5 µM; 220,000 compounds, 0.41% hits; AID 1443;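 active means cell killing above 50% in the first pass at 4 µM, then a duplicate retest at 5 µM averaging 50% or more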
C8 TRAIL sens – caspase-8 TRAIL sensitization; 360,000 compounds, 1% hits; AID 624354; NB7+C8 cells + TRAIL, ATPlite viability luminescence; inhibition (viability loss, TRAIL sensitization), % at 10 µM;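 active means compounds causing at least 50% loss of cell viability in the single-dose screen, relative to plate controls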
STAT3 blocker – reduces IL-6 driven STAT3 reporter signal | U3A cells, IL-6 STAT3-luciferase reporter, luminescence; host cell line lacks STAT1 | inhibition, % at 5.5 µM | 190,000 compounds, 0.89% hits | AID 862;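 active means inhibition above the mean inhibition across all screened compounds plus 3 SD, cut at about 44% in these data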
Hits are given with their value; 0 = inactive; - = no result shown.

SMILES	Platelet DG rel	STAT1 blocker	PPC-1+TRAIL kill	C8 TRAIL sens	STAT3 blocker
COc1cccc(NC(=O)CSc2nnc(-c3ccc(C)cc3)o2)c1	0	0	57	0	0
Cc1nc(N)nc(N)c1-c1ccc(Cl)c(Cl)c1	-	-	-	82	-
CN(C)S(=O)(=O)c1ccc(-c2csc(N/N=C/c3ccco3)n2)cc1	0	-	0	72	-
CCOc1ccc(/C=N/NC(=O)c2ccccc2NC(=O)c2ccc(OC)cc2)cc1	0	0	0	76	0
COc1ccc(CN(C)C(C)C(=O)Nc2ccc(S(=O)(=O)N3CCCCC3)cc2)c(OC)c1 (centres undefined)	-	-	-	0	-
COc1ccc(-c2cc(=O)c3cc(C)ccc3[nH]2)cc1	0	0	0	73	0
O=S1(=O)CC(c2ccccc2)=NN=C(c2ccccc2)C1	-	-	-	75	-
CN(C)c1ccc(N=Nc2ccc3ncccc3c2)cc1	-	-	-	70.9	-
O=C(/C=C/c1ccc(O)cc1)c1ccccc1	72	-	0	0	-
COc1cc(CNC[C@H]2O[C@@H](n3ccc(N)nc3=O)[C@H](O)[C@@H]2O)ccc1OCc1ccc(C)cc1	-	-	-	0	-
O=C(OCCCCN1C(=O)c2ccccc2C1=O)c1ccc(S(=O)(=O)N2CCCC2)cc1	58	0	0	0	0
O=C(C(Cc1ccccc1)n1cccc1)N1CCN(c2ncccn2)CC1 (centres undefined)	50	0	0	0	0
CS(=O)(=O)c1ccc2nc(NC(=O)CCNC(=O)c3ccc(Cl)cc3)sc2c1	-	-	-	0	-
CC(C)(C)OC(=O)NCCCC[C@H](NC(=O)c1[nH]cnc1C(=O)N[C@@H](Cc1ccccc1)C(=O)OC(C)(C)C)C(=O)OC(C)(C)C	0	-	0	58	-
C=CCN(CC=C)c1cnn(-c2nc3ccccc3[nH]2)c(=O)c1Cl	0	0	0	66	0
CCOC(=O)c1c(C)[nH]c(C(=O)C(C)OC(=O)c2oc3ccccc3c2COC)c1C (centres undefined)	72.8	0	0	0	0
CCCCOCCCNC(=O)C[C@@H]1C[C@@]2(C(=O)OCC)CCCC=C2N(CCc2ccc(OC)c(OC)c2)C1=O	-	-	-	0	-
COc1ccc(C(=O)Nc2nnc(SCC(=O)Nc3ccc(NC(C)=O)cc3)s2)c(OC)c1	0	-	-	0	-
COC(=O)CC1OCC=C2CN3CCC45C6=CC(=O)C(=O)C([N+](=O)[O-])=C6NC4C1C2CC35 (centres undefined)	-	-	-	0	-
Cc1ccnc(NC(=O)/C=C/c2ccccc2[N+](=O)[O-])c1	0	0	0	-	0
COC(=O)c1ccc(C(=O)NC(=S)Nc2nc3c(s2)CCCC3)cc1	0	0	0	0	0
CC(C)C[C@H](NC(=O)c1nc[nH]c1C(=O)N[C@@H](CC(C)C)C(=O)OC(C)(C)C)C(=O)OC(C)(C)C	0	-	0	55	-
Cc1ccc(C)c(N2CCN(S(=O)(=O)c3ccc4c(c3)OCCO4)CC2)c1	57	0	0	0	0
O=C(C[C@H]1C/C=C\C[C@H](NC(=O)OCC2c3ccccc3-c3ccccc32)C(=O)O[C@H](c2ccccc2)CNC1=O)N[C@H](CO)Cc1ccccc1	-	-	-	85	-
CCN(CC)c1ccc(-c2sc(Nc3ccccc3)n[n+]2-c2ccc(F)cc2)cc1	0	-	-	0	-
SMILES	Platelet DG rel	STAT1 blocker	PPC-1+TRAIL kill	C8 TRAIL sens	STAT3 blocker
COc1ccccc1N=Nc1ccc(O)c2ncccc12	0	-	-	0	-
O=S(=O)(C/C(=C/CO)S(=O)(=O)c1ccccc1)c1ccccc1	0	0	0	0	48
COc1ccc(N2C(=NC(=O)C(C)Oc3ccccc3)SC3CS(=O)(=O)CC32)cc1 (centres undefined)	0	-	-	0	-
O=C(COc1ccc(Br)cc1Cl)NC(=S)Nc1ccccn1	0	-	-	0	-
N#Cc1ccc(S(=O)(=O)N2CCN(C(=O)[C@@H]3CCCN3C(=O)c3cccs3)CC2)cc1	-	-	-	0	-
Cc1nc(NC(=O)c2cc3ccccc3o2)sc1C	0	-	-	54	-
NC1=NC[C@@H](CC2CCCCC2)N1CCc1cc(C(F)(F)F)cc(C(F)(F)F)c1	-	-	-	93.3	-
COc1ccc(/C=N/Nc2nc3ccccc3c(=O)n2-c2ccccc2)cc1OC	0	0	0	53	0
CCOc1ccc2nc(NC(=O)COC)sc2c1	0	0	0	0	0
CN1CC(c2ccccc2)C2(SC(=S)N(Cc3ccco3)C2=O)C12C(=O)Nc1ccccc12 (centres undefined)	0	0	0	50	0
CCCOc1ccc(CN(CCC#N)C(=S)NC(=O)c2ccccc2)cc1	0	0	0	0	0
c1ccc(OCCNc2nc(NCC3CC3)nc3cc(-c4ccccc4)sc23)cc1	-	-	-	0	-
CCN1CCN(CCNC(=O)c2ccc3c(c2)N(Cc2ccc(F)cc2)C(=O)/C(=C/c2ccccc2)S3)CC1	0	0	0	57	0
COc1cc(/C=C/CNC[C@H]2O[C@@H](n3cnc4c(N)ncnc43)[C@H](O)[C@@H]2O)ccc1O	-	-	-	0	-
O=C(Nc1ccccc1)c1cn2ccccc2n1	0	-	0	58	-
Cc1ccc(-c2nn3c(C)nnc3c3ccccc23)cc1S(=O)(=O)NCCN1CCOCC1	0	0	0	0	0
Oc1ccccc1-c1cc(-c2ccccc2)no1	0	0	0	45	0
Cc1nnsc1NC(=O)OCc1ccc(C(C)(C)C)cc1	0	0	0	0	64.9
O=C(O)c1c(-c2ccccc2)oc2ccc(O)cc12	0	-	-	0	-
CCOC(=O)CNC(=O)CSc1nc(-c2ccc(OC)cc2)ns1	0	0	0	54	0
O=C(N/N=C/c1ccc(-c2cccc(C(F)(F)F)c2)o1)c1cccc(F)c1	0	0	0	73	0
O=C1C(Cl)=C(NCCc2ccccc2)C(=O)c2ccccc21	-	-	-	0	-
CCC(OC(=O)c1ccc(S(C)(=O)=O)c([N+](=O)[O-])c1)C(=O)NC1C2CC3CC(C2)CC1C3 (centres undefined)	-	-	-	74	-
CCN=C1NN=C(c2cc(C)n(Cc3ccco3)c2C)CS1	0	45	0	0	82
O=[N+]([O-])c1nn(-c2ccc3c(c2)OCCO3)n(O)c1=Nc1ccc(Cl)cc1	0	0	0	0	0
SMILES	Platelet DG rel	STAT1 blocker	PPC-1+TRAIL kill	C8 TRAIL sens	STAT3 blocker
COc1cccc(OC)c1C1=CC(=O)C[C@H](c2ccc3c(c2)OCO3)C1	-	-	-	0	-
COc1ccc(OC)c(CN2C(=O)c3ccccc3C2c2nnnn2C(C)C)c1 (centres undefined)	-	-	-	0	-
Nc1ncnc2c1ncn2[C@@H]1O[C@H](C(=O)N2CCN(c3ccc(Cl)cn3)CC2)[C@@H](O)[C@H]1O	-	-	-	0	-
O=C(Nc1ccc2c(c1)nc1n2CCOC1)c1ccco1	0	0	0	0	0
Cc1ccccc1C(=O)Nc1nnc(-c2ccco2)s1	0	44	0	0	69
O=C(Nc1ccccn1)c1ccc(-c2ccccc2)cc1	0	-	-	82	-
CCOC(=O)c1sc(N2C(=O)C(O)=C(C(=O)c3ccc(C)o3)C2c2cccc([N+](=O)[O-])c2)nc1C (centres undefined)	51	-	-	0	-
O=C(CCC(=O)N1CCN(c2ccc(F)cc2)CC1)N1CCN(c2ccc(F)cc2)CC1	0	-	-	0	-
O=C(COc1ccc(S(=O)(=O)N2CCOCC2)cc1)NC1CCCCC1	-	-	-	0	-
CN(C)S(=O)(=O)c1ccc(-c2csc(N/N=C/c3ccc(O)cc3)n2)cc1	0	-	0	85	-
Cc1cc(/C=N/n2cnnc2)c(C)n1-c1ccc(Cl)cc1	0	0	0	0	0
CN(C)c1ccc(/C=C/C(=O)c2ccc(O)cc2)cc1	-	-	-	63	-
CCOC(=O)c1cc(CC)sc1/N=C/C1=C(O)CC(C)(C)CC1=O	0	0	0	0	0
CCNC(=O)C1(C)CCCN(Cc2ccc3ccccc3c2Br)C1 (centres undefined)	-	-	-	0	-
COc1ccc(C(C)=O)cc1Cn1c(C)c(C(=O)NCCC#N)sc1=O	-	-	-	0	-
COc1cc(-c2nc3ccccc3s2)ccc1O	0	0	0	0	0
O=C(Oc1c(CN2CCOCC2)cc(Cl)c2cccnc12)c1ccccc1Cl	0	0	0	54	0
O=C(c1ccccc1)N1CCN(c2ncnc3c2cnn3-c2ccccc2)CC1	0	0	0	0	0
